Source: PubChem BioAssay
This is a sample that favours compounds with a hit; in the whole collection about 19% have one here.
TDP1 cell noCPT: qHTS for Inhibitors of human tyrosyl-DNA phosphodiesterase 1 (TDP1): qHTS in cells in absence of CPT | 420,000 tested, 15% active | Potency, µM (titrated, usually from 46.2 µM), without a hit: top-dose activity change, negative = growth inhibition, hits mostly inhibitors | DT40 Tdp1-/- hTDP1 cells, no CPT, ATP luminescence, 48 h; further: potency means the concentration at half of the fitted maximal effect; nearly all actives have a fitted effect of over 55% in size
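Chicken DT40 Tdp1-/- cells complemented with human TDP1, screened without camptothecin (DMSO vehicle only), 400 cells/well. Compounds pin-transferred, cells incubated at 37 °C for at least 48 hr. Growth read as ATP-dependent luminescence (CellTiter-Glo, 30 min at RT).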
HT1080 IDH1KD tx: toxicity to HT-1080 IDH1 knockdown cells (counter line). HT-1080 IDH1 knockdown viability, ATP luminescence, 48 h. Potency, µM (series often up to 46.1 µM), without a hit: top-dose activity, negative = toxicity, usual class: cytotoxic. AID 686971. 360,000 tested, 2% active;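 further: potency means the concentration at half of the fitted maximal effect; 0% = DMSO wells and -100% = cell-free medium wells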
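Cytotoxicity counter-line: IDH1KD HT-1080, 48 h, CellTiter-Glo. Curves classed by r2, magnitude and activity.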
IL1B secr inh: inhibitors of inflammasome signaling (IL-1 beta secretion); THP-1 LPS/ATP IL-1B secretion, AlphaLISA, 16 h; hits give low values; activity change, % at 57.5 µM; 360,000 tested, 4.7% active; AID 743279; in the data active means activity change below about -50%; inconclusive means mostly about -30% to -49%
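THP-1 cells pretreated 1 hr with compounds (up to 57.5 uM final), then stimulated with LPS (250 ng/mL final) plus ATP (1.25 mM final); secreted IL-1B measured by AlphaLISA after 16 hr, decreased signal indicating inhibition.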
DT40 TDP1 CPT: growth inhibition of DT40 Tdp1-/-;hTDP1 cells with camptothecin (screen for TDP1 inhibitors); chicken DT40 Tdp1-/-;hTDP1 cells + 20 nM CPT, ATP luminescence, 48 h; Potency, µM (highest dose often 46.2 µM), for the others: top-dose activity change, negative = growth inhibition, most hits filed as inhibitors; 420,000 tested, 12% active; further: potency means the concentration at half of the fitted maximal effect; nearly all actives have a fitted effect of over 55% in size
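Chicken DT40 Tdp1-/- cells complemented with human TDP1, 400 cells/well, exposed to compounds plus 20 nM camptothecin for at least 48 h at 37 C; viability read as ATP content by CellTiter-Glo luminescence.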
HT1080NT lethal: kills 2HG-producing HT-1080-NT fibrosarcoma cells; HT-1080-NT fibrosarcoma viability, CellTiter-Glo ATP luminescence, 48 h; Potency, µM (titrated, usually from 46.1 µM), for inactives: at the top dose activity, negative = less viability, usual class: cytotoxic; 360,000 tested, 1.6% active;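 further: NT is the 2HG producing partner of a matched IDH1 knockdown line; potency means the concentration at half of the fitted maximal effect; 0% = DMSO-treated cells and -100% = media-only wells without cells; nearly all actives have a fitted effect of over 55% in size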
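Read-out is CellTiter-Glo luminescence after 10 minutes at room temperature, following 48 hours' compound treatment of HT-1080-NT cells (750 cells/well, RPMI, 5% FBS, 37 degrees C).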
* = called active by the depositor; u = inconclusive; x = not tested or not shown; [ ] = dose if it differs, or a comment. Unless noted, the call rests on the fitted dose curve; in most records, active means well fitted curve in the direction sought with a large enough effect; inconclusive means small, poorly fitted or top-dose-only effect, or another doubt; inactive means no such curve, though single readings can be large; an effect the other way counts as inactive or inconclusive. Unless noted, on the % scale 0 is the no-effect control and ±100 the full control effect.

SMILES	TDP1 cell noCPT	HT1080 IDH1KD tx	IL1B secr inh	DT40 TDP1 CPT	HT1080NT lethal
CNC(=O)c1ccccc1NC(=O)C1CC(=O)N(c2ccc(OC)cc2)C1 (stereo unspecified)	5%	5%	42	-1%	0%
N#Cc1cccc(S(=O)(=O)NCC(=O)OCC(=O)c2ccc[nH]2)c1	-6%	7%	1	-15%	0%
Cc1nc(C)c(CC(=O)N2CCc3c([nH]c4ccccc34)C2c2ccccn2)s1 (stereo unspecified)	u	-10%	-14	-7%	-14%
COc1ccc(-c2nc(N)nc(C)c2Oc2ccccc2Br)c(O)c1	u	-2%[9.24 µM]	4	u	u
CCN(CC)S(=O)(=O)c1cc(NS(=O)(=O)c2cccs2)ccc1C	5.8µM*	0%	14	-23%	6%
CC(=O)Nc1ccc(NC(=S)NC(=O)/C=C/c2ccco2)cc1	u	-29%	32	u	-19%
COC(=O)C1=C(COc2ccc(C=O)cc2OC)NC(=O)NC1c1cc(C)ccc1C (stereo unspecified)	15µM*	11%	20	u	5%
CN1CCN(c2ncc3nc(-c4cc(F)cc(F)c4)c(=O)n(Cc4cccs4)c3n2)CC1	-11%	x	x	3%	x
CCOC(=O)N1CCN(C(=O)c2ccc(OC)c(S(=O)(=O)N3CCOCC3)c2)CC1	1%	6%	0	-6%	-4%
CN(C)CCCNc1cc(N2CCN(C)CC2)ncn1	0%	x	x	-1%	x
CC(C)c1ccc(/C=C/C(=O)NC(=S)Nc2ccc(CN3CCOCC3)cc2)cc1	18µM*	u	-65*	9.2µM*	u
O=S(=O)(Nc1cccc(-c2ccc(N3CCCCC3)nn2)c1)c1ccc(F)cc1F	26µM*	x	x	u	x
CC1CCN(S(=O)(=O)c2ccc(C(=O)OC(C)C(=O)N(C)C3CCCCC3)cc2)CC1 (stereo unspecified)	26µM*	4%	29	u	-1%
Cc1nnc(SCC(=O)N2CCN(c3ccccc3F)CC2)n1C1CC1	-24%	4%	1	-1%	0%
Cc1ccc(N(Cc2cc3ccc(C)cc3[nH]c2=O)S(=O)(=O)c2ccccc2)cc1	u	1%	-19	4%	6%
CCOc1ccc(NC(=O)c2nc(SCc3ccccc3F)ncc2Cl)cc1	-23%	x	x	-9%	x
Cc1noc(C)c1NC(=O)N(C)C[C@H]1Oc2ccc(NC(=O)c3ccncc3)cc2C(=O)N([C@H](C)CO)C[C@@H]1C	3%	9%	13	-9%	22%
CC(=O)Cc1nsc(NC(=O)c2ccc(F)cc2)n1	0%	-4%	0	-16%	-1%
COc1ccc(Nc2nnc(SCC(=O)c3cc(C)n(CC4CCCO4)c3C)s2)cc1 (stereo unspecified)	u	-12%	1	18µM*	-15%
CSc1cccc(NC(=O)C2CCN(S(=O)(=O)c3ccc4[nH]c5c(c4c3)CCCCC5)CC2)c1	21µM*	x	x	u	x
O=C(N/N=C/c1ccc([N+](=O)[O-])cc1)c1ccccc1OCc1ccccc1	u	-10%	21	-15%	-13%
O=C1CCSC2(C(=O)N(Cc3ccc(F)cc3)c3ccccc32)N1c1cccc(F)c1 (stereo unspecified)	3.7µM*	x	x	5.2µM*	x
O=C(c1cccc(F)c1)N1CCC[C@@]2(CCN(Cc3ccccc3)C2)C1	-22%	x	x	14%	x
CC(Sc1nnc(-c2ccco2)n1C)C(=O)Nc1nccs1 (stereo unspecified)	-9%	12%	-1	-25%	17%
O=C(NCc1ccccc1F)C1CCN(Cc2cc3ccccc3n2Cc2cccc(Cl)c2)CC1	23µM*	x	x	u	x
SMILES	TDP1 cell noCPT	HT1080 IDH1KD tx	IL1B secr inh	DT40 TDP1 CPT	HT1080NT lethal
CC(=O)c1cccc(NC(=O)COc2ccc(S(=O)(=O)N3CCCCC3)cc2)c1	u	2%[9.24 µM]	3	u	3%
Cc1cc(C(=O)CN2C(=O)NC3(CCCc4ccccc43)C2=O)c(C)n1Cc1cccs1 (stereo unspecified)	u	-17%	u	16µM*	-21%
CCN(CC)S(=O)(=O)c1ccc(Cl)c(C(=O)NC2CCN(Cc3ccccc3)CC2)c1	13µM*	2%	-9	16µM*	-1%
Cc1cc(O)c(C(=O)/C=C/c2ccccc2)c(=O)o1	u	-15%	-5	u	-4%
COc1ccc(-n2nc(C(=O)NCC(=O)N3CCN(c4ccccn4)CC3)c3ccccc3c2=O)cc1Cl	12µM*	-2%	7	12µM*	13%
O=C(N/C(=C/c1cccc(Br)c1)C(=O)N1CCOCC1)c1ccco1	1%	9%	-14	-2%	11%
CCOc1ccccc1N(C)C(=O)c1ccc2c(=O)n3c(nc2c1)CCCCC3	-25%	-3%	0	u	-10%
Cc1cc(O)ccc1Nc1nc(-c2cccs2)cs1	-6%	u	-84*	-5%	-22%
CC1(C)CC(N2CCCCC2)=CC(=[N+]2CCCCC2)C1	0.18µM*	u	-70*	0.15µM*	4.1µM*
CCOc1cc(N2CCOCC2)c(OCC)cc1NC(=O)COC(=O)c1ccc(OC)c([N+](=O)[O-])c1	23µM*	17%	0	15µM*	11%
Cc1ccc(S(=O)(=O)N(C)CC(=O)N2CCN(Cc3ccccc3)CC2)cc1	-22%	3%	0	-3%	-1%
Cc1ccc2nc(C(Cl)(Cl)Cl)nc(N/N=C/c3ccc([N+](=O)[O-])cc3)c2c1	16µM*	23%	23	u	0%
CCC(=O)N1CCc2cc(S(=O)(=O)CCC(=O)NCc3ccco3)ccc21	2.9µM*	u	32	-102%	-24%
CCCCCCn1c(=O)n2n(c1=O)[C@@H]1CN(S(=O)(=O)c3ccc(C)cc3)C[C@]1(O)[C@@H](OC(=O)Nc1cccs1)C2	26µM*	u	-52*	23µM*	u
CCCOc1ccc(CNC(=S)N/N=C/c2ccc([N+](=O)[O-])cc2)cc1	21µM*	u	-7	u	u
Cc1ccnc(Nc2nc3ccccc3o2)n1	21µM*	u	2	u	u
Cc1c(NC(=S)N/N=C\c2ccccc2O)c(=O)n(-c2ccccc2)n1C	21µM*	-26%	68	u	-1%
O=C(O)c1cn(C2CC2)c2cc(N3CCN(S(=O)(=O)c4ccc5c(c4)OCCO5)CC3)c(F)cc2c1=O	15µM*	u	32	15µM*	u
c1ccc(-c2csc(Nc3cccnc3)n2)nc1	u	u	-2	u	-14%
CCOC(=O)c1ccc(NC(=O)Nc2nncs2)cc1	0.0065µM*	0.92µM*	29	0.018µM*	1.2µM*
CC[C@H](C)[C@H]1CNC(=S)N1CC1CCN(CC2CCC(C)CC2)CC1 (stereo partly specified)	-17%	-3%	-3	-29%	0%
COCCn1c(Cc2ccccc2)nnc1SCC(=O)NC1CC1	-11%	8%	-7	-1%	10%
CC(Sc1nn(-c2ccc(F)cc2)c(=S)s1)C(=O)c1c(N)n(C)c(=O)n(C)c1=O (stereo unspecified)	13µM*	-17%	-6	u	-18%
CCOC(=O)C1(CC2CC2)CCN(Cc2cn(C)c3ccccc23)CC1	18µM*	u	-82*	21µM*	-30%
